# Test results as given in PubChem BioAssay (Tox21).
# Results filed as inconclusive are left out. Entries that show only a call come without a potency. Active and inactive are the calls of the source. Calls follow the shape of the dose curve; as a rule, active = well fitted cell-killing curve with a large enough effect in the repeat runs; inconclusive = weak or mixed curves, or effect the other way; inactive = flat fitted curve, though single readings scatter.
# Assay: cAMP Responsive Elements (CRE) small molecule agonists, cell-based qHTS assay: qHTS cell viability counter screen (AID 2060914); also: nearly all actives have a fitted effect of over 50% in size
# Procedure, shortened: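 Cells are seeded and incubated 18 h, treated with compounds in DMSO for 3 h, read for the bla reporter, then given CellTiter-Glo; luminescence is measured after 30 min at room temperature.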
row,SMILES,Potency
1,O=C1Cc2cc(CCN3CCN(c4nsc5ccccc45)CC3)c(Cl)cc2N1,inactive
2,O=C1CCc2cc(OCCCCc3nnnn3C3CCCCC3)ccc2N1,inactive
3,O=[N+]([O-])c1ccc(O/N=C/c2cc(Br)c(O)c(Br)c2)c([N+](=O)[O-])c1,inactive
4,FC(F)(F)c1ccccc1Cl,inactive
